Compound activity from PubChem BioAssay.
Pf apPOL block = Pf-apPOL inhibitors, biochemical, fluorescence; inhibition, % at 10 µM; 0.25% of 210,000 active; Recombinant Pf-apPOL, molecular beacon fluorescence, 1.5 h
mHTT CaM bind = mutant huntingtin-calmodulin interaction inhibitors – biochemical, AlphaScreen, primary screen; AlphaScreen His-mHTT/GST-CaM binding, luminescence; inhibition, % at 15 µM; 3.6% of 190,000 active; AID 1671202, 2021;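 also: 0% = both proteins with DMSO and 100% = one protein alone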
* marks the source's active call; other numbers are inactive results. The entries come from a sample that favours hits as a whole. Rule as the data show it: active = inhibition above about 50%; inactive = the rest.

Results for Cc1ccnc(NC(c2ccc([N+](=O)[O-])cc2)c2ccc3cccnc3c2O)c1 (centres undefined) ?
Pf apPOL block: -8; mHTT CaM bind: 100*

Results for Cc1cccc(N=Cc2cc(I)cc(I)c2O)c1 ?
Pf apPOL block: -2; mHTT CaM bind: 11

What do the screens show for `CC(=O)Nc1cccc(N2CC(C(=O)Nc3cccc(C#N)c3)CC2=O)c1` (centres undefined)?
Pf apPOL block: -3; mHTT CaM bind: -3

Results for O=C1CSC2(C(=O)Nc3ccc(Br)cc32)N1c1cccc([N+](=O)[O-])c1 (centres undefined) ?
Pf apPOL block: -12; mHTT CaM bind: 17

What do the screens show for `CN1C(=O)/C(=C\c2nc3ccccc3c(=O)[nH]2)c2ccccc21`?
Pf apPOL block: -1; mHTT CaM bind: -2

What do the screens show for `O=C(CSc1nc2ccccc2o1)Nc1ccccc1[N+](=O)[O-]`?
Pf apPOL block: -3; mHTT CaM bind: 55*

How did O=C(Nc1ccc2c(c1)OCCO2)c1ccnc(N2CCNC(c3ccccc3)C2)c1 (centres undefined) do in these assays?
Pf apPOL block: 4; mHTT CaM bind: 16

What do the screens show for `O=C(c1ccc(F)cc1)N1CCN(c2ccc([N+](=O)[O-])cc2)CC1`?
Pf apPOL block: -15; mHTT CaM bind: 6

Results for Cn1nc(C(=O)NCc2ccccc2)c2c1CCN(C(=O)COc1ccccc1)C2 ?
Pf apPOL block: -9; mHTT CaM bind: 56*

What do the screens show for `CCOC(=O)c1ccccc1NC(=O)N1CC2CCCN2c2ccccc21` (centres undefined)?
Pf apPOL block: -1; mHTT CaM bind: 68*

Results for OC(CSCc1cccc(C(F)(F)F)c1)C(O)CSCc1cccc(C(F)(F)F)c1 (centres undefined) ?
mHTT CaM bind: 100*

What do the screens show for `COc1cccc(CN2C(=O)Cc3c(C)nc(-c4ccc(Cl)cc4)nc32)c1OC`?
Pf apPOL block: -1; mHTT CaM bind: 4

What do the screens show for `Cc1ccc(C(=O)Nc2cc3ccccc3oc2=O)cc1C`?
Pf apPOL block: -6; mHTT CaM bind: 1

What do the screens show for `COc1ccccc1N1CCN(Cc2cc(OC)c(O)c([N+](=O)[O-])c2)CC1`?
Pf apPOL block: -7; mHTT CaM bind: -2

How did CCOc1ccc2nc(Cl)c(C3CC(c4ccccc4)=NN3C(=O)CCCC(=O)O)cc2c1 (centres undefined) do in these assays?
Pf apPOL block: -2; mHTT CaM bind: 6

What do the screens show for `Cc1ccc(-c2nnc(N3CCC(C(=O)NCc4cccc(F)c4)CC3)o2)cc1`?
Pf apPOL block: -2; mHTT CaM bind: 4

What do the screens show for `CCn1cc(C2=CCN(C(=O)Cc3ccc(F)cc3)CC2)c2cccnc21`?
Pf apPOL block: -3; mHTT CaM bind: 14

What do the screens show for `O=c1cc(O)n(-c2ccccc2)[nH]1`?
Pf apPOL block: 53*; mHTT CaM bind: 20

What do the screens show for `C=CCNc1nnc(-c2cc3c(CO)cnc(C)c3oc2=O)s1`?
Pf apPOL block: -3; mHTT CaM bind: 3

How did NC(=S)N/N=C/c1cc(Cl)cc(Cl)c1O do in these assays?
mHTT CaM bind: active

Results for COc1ccc(NC(=O)c2c(C)sc3c(C)c(C)[nH]c23)cc1 ?
Pf apPOL block: 26; mHTT CaM bind: 54*

Results for CC1(CO)COC(COc2ccccc2)=N1 (centres undefined) ?
mHTT CaM bind: 1

What do the screens show for `CC(=O)NCCc1csc(C2CCN(C(=O)NC(C)(C)C)CC2)n1`?
Pf apPOL block: -4; mHTT CaM bind: -4

What do the screens show for `COc1ccc(C(CCN2CCOCC2)c2c(O)cc(OC)cc2OC)cc1` (centres undefined)?
Pf apPOL block: -8; mHTT CaM bind: 6

How did Cc1ccc2c(Nc3ccc(F)cc3C)c(-c3nc(C)no3)cnc2n1 do in these assays?
Pf apPOL block: -4; mHTT CaM bind: 58*

What do the screens show for `O=C(Nc1ccc(N2CCCN(Cc3ccoc3)CC2)nc1)c1ccc(F)cc1`?
Pf apPOL block: -2; mHTT CaM bind: 32

How did Cc1cccc(C)c1NC(=O)CN1C(=O)NC2(CCC(C(C)(C)C)CC2)C1=O (centres undefined) do in these assays?
Pf apPOL block: -8; mHTT CaM bind: 1

What do the screens show for `Cc1ccsc1C1N(c2cccc(Cl)c2)C(=O)C2CCCN21` (centres undefined)?
Pf apPOL block: -5; mHTT CaM bind: 2

How did Cc1cc(C)cc(NC(=O)Cc2nc(-c3ccccn3)n[nH]2)c1 do in these assays?
Pf apPOL block: -9; mHTT CaM bind: 78*

How did COc1cccc(CNc2cccc(F)c2)c1 do in these assays?
Pf apPOL block: -14; mHTT CaM bind: -34

Results for Cc1ccc2ccc3ccc(C)nc3c2n1 ?
mHTT CaM bind: 1

What do the screens show for `O=C1CSC(c2cn(-c3ccccc3)nc2-c2ccc(Cl)cc2)N1Cc1cccnc1` (centres undefined)?
Pf apPOL block: -4; mHTT CaM bind: 58*

How did COc1cc(C2C(C#N)=C(N)Oc3n[nH]c(-c4cccs4)c32)cc(OC)c1O (centres undefined) do in these assays?
Pf apPOL block: 7; mHTT CaM bind: 19

How did CCCC(C(=O)O)N1C(=O)C(=Cc2cccc(OC)c2OC)SC1=S (centres undefined) do in these assays?
Pf apPOL block: -28; mHTT CaM bind: 22

What do the screens show for `CCc1nnc(NC(=O)CSc2cccc3cccnc23)s1`?
Pf apPOL block: 3; mHTT CaM bind: 15

What do the screens show for `COc1cccc(NC(=O)NCC2CC(=O)N(Cc3ccc(F)cc3)C2)c1OC` (centres undefined)?
Pf apPOL block: -39; mHTT CaM bind: 4

How did C[C@H]1[C@@H]2C[C@H]([C@H]3CCCCN31)[C@H](OC(=O)Nc1ccc(C(F)(F)F)cc1)C2 do in these assays?
Pf apPOL block: -3; mHTT CaM bind: 76*

How did Cn1cc(C(=O)NCCc2c[nH]c3ccccc23)c2[nH]c(=O)n(Cc3ccccc3)c(=O)c21 do in these assays?
Pf apPOL block: 5; mHTT CaM bind: 56*

How did CC(=Cc1ccccc1)C=C1SC(=S)N(C(Cc2ccccc2)C(=O)O)C1=O (centres undefined) do in these assays?
Pf apPOL block: -135; mHTT CaM bind: 85*

What do the screens show for `C[C@@H]1C(c2cccc(Cl)c2)=NN(c2ccc(Br)cc2)[C@H]1C(=O)N1CCOC1=O`?
Pf apPOL block: -1; mHTT CaM bind: 57*

How did CCc1nc2ccc(C(N)=O)cc2nc1CC do in these assays?
Pf apPOL block: -3; mHTT CaM bind: -4

What do the screens show for `Cc1ccc(-n2nc(C)c3sc(N4CCC(NC(=O)c5cccs5)CC4)nc32)cc1`?
Pf apPOL block: -4; mHTT CaM bind: 1

What do the screens show for `N=c1sc2ccccc2n1-c1ccccc1`?
Pf apPOL block: -13

How did COc1ccc2nc(-c3ccco3)c(-c3ccco3)nc2c1 do in these assays?
Pf apPOL block: 0; mHTT CaM bind: 99*

Results for CCCNC(=O)c1sc2c(Cl)c(OC)ccc2c1Cl ?
Pf apPOL block: -2; mHTT CaM bind: 100*

How did COc1ccc(CNC(=O)CN2CCN(C(=O)Nc3ccc(F)cc3)CC2=O)cc1 do in these assays?
Pf apPOL block: -5; mHTT CaM bind: -8

What do the screens show for `O=C1[C@H](Cc2ccccc2)NC/C=C\C[C@H](c2ccc(Cl)cc2)N1Cc1ccccc1`?
Pf apPOL block: -1; mHTT CaM bind: 82*
